# PubChem BioAssay AID588856 (National Center for Advancing Translational Sciences (NCATS), 2011)
# Values joined by “and” are separate entries in the source; they are usually repeats but may differ in a detail not shown here. Equal entries are not always repeated. The whole screen tested about 410,000 compounds, of which about 3,100 (0.76%) were called active. The sample holds actives, similar compounds and a random draw of the others, so the mix is not that of the screen. Calls follow the shape of the dose curve; as a rule, active = well fitted cell-killing curve with a large enough effect; inactive = no such curve, though single readings can be large or run the other way. A structure can be active in one record and inactive in another.
# Test: qHTS for Inhibitors of TGF-b: Cytotox Counterscreen
# Conditions: HepG2 CAGA-GFP viability, ATP luminescence, 18 h; series mostly up to 46.1 µM; activity change, negative = cytotoxicity: at the top concentration
# Procedure, shortened: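 HepG2 CAGA-GFP cells (1000/well, DMEM with 1% FBS) received compound, then TGF-beta at 500 pg/mL final, and were incubated 18 hours at 37 degrees C. Viability was read by CellTiter-Glo luminescence. Media-only wells were set as complete cell-killing and DMSO as no toxicity.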
# Potency is read from the fitted curve at half-maximal effect.
Compound,"activity change, negative = cytotoxicity",Potency
Cc1nn(C)c2c1c(C(F)(F)F)cc(=O)n2C(C)C(=O)NCc1ccc(Cl)cc1 (stereo unspecified),-0.512% (inactive),–
CCOC(=O)Nc1ccc2c(c1)N(C(=O)CCCl)c1ccccc1[S@]2=O,–,12.6 µM (active)
Cc1[nH]c2ccccc2c1C(=O)C(=O)N(C)c1ccccc1,-2.78% (inactive),–
Cc1c(Cl)cccc1NC(=O)CSc1ccc(-c2cccnc2)nn1,-17.7% (inactive),–
CCOC(=O)c1c(C)oc2nc(C)nc(N(CC(C)C)CC(C)C)c12,-42.6% (inactive),–
Cc1ccc2nc(NC(=O)c3nc(SCc4ccccc4F)ncc3Cl)sc2c1,7.36% (inactive),–
COc1ccc(-c2ccc(OC)c(C3C4C=CCC(C)C4C(=O)N3Cc3ccccc3)c2)cc1C (stereo unspecified),9.55% (inactive),–
Cc1ccc(-c2nc(S(=O)(=O)c3ccc(C)cc3)c(N3CCCCCC3)o2)cc1,-18.7% (inactive),–
CCn1c2ccccc2c2nnc(SCC(=O)O)nc21,-10.9% (inactive),–
COc1ccc2oc(-c3ccc(C)c(NC(=O)c4sc5ccccc5c4Cl)c3)nc2c1,-8.16% (inactive),–
CCc1ccc(-c2nn(-c3ccccc3C)cc2C(=O)N2CCN(C3CCS(=O)(=O)C3)CC2)cc1 (stereo unspecified),-12% (inactive),–
O=C(COc1ccccc1C(=O)Nc1ccccc1)Nc1cccc(F)c1,-3.03% (inactive),–
O=C(Nc1ccc(S(=O)(=O)N2CCC(c3nc4ccccc4s3)CC2)cc1)c1ccccc1F,3.13% (inactive),–
O=C(NCCc1ccc(Cl)cc1)c1ccc2c(c1)N(Cc1ccc(F)cc1)C(=O)CS2,-17.8% (inactive),–
Cc1oc2ncn(CC(C)C)c(=O)c2c1C(=O)N1CCN(c2ccccc2F)CC1,3.12% (inactive),–
O=C(Nc1ccccc1Cl)/C(Cl)=C(\Cl)S(=O)c1ccccc1 (stereo unspecified),–,3.55 µM (active)
COC(=O)c1cc(S(=O)(=O)N2CCN(c3cc(Cl)ccc3C)CC2)c[nH]1,-87.6% (inactive),–
CN(CCC#N)c1ccc(C=O)cc1,-6.52% (inactive),–
Cc1ccc(C)c(S(=O)(=O)c2nnn3c2nc(N2CCOCC2)c2sccc23)c1,-0.494% (inactive),–
Cc1ccc(S(=O)(=O)N2CCN(c3nc(-n4cnc5ccccc54)nc4ccccc34)CC2)cc1,-20.3% (inactive),–
Cc1nnc(NC(=O)CSc2nccn2-c2cccc(C)c2C)s1,-20.3% (inactive),–
Cc1nc2c(OCc3cccc(Cl)c3)cccn2c1N(C)CC1CC1,-32.8% (inactive),–
c1ccc(C[C@H]2CNCCN2CCC23CC4CC(CC(C4)C2)C3)cc1,-95.7% (inactive),–
Cc1c(Cl)cccc1NC(=O)Cn1cc(C(=O)c2cccs2)c2ccccc21,-18.1% (inactive),–

Compound,"activity change, negative = cytotoxicity",Potency
Cc1cccc(NC(=O)Nc2ccc3c(c2)OCO3)n1,–,22.4 µM (active)
Cc1ccc(-c2cn3c(n2)sc2cc(C(=O)NCc4cccs4)ccc23)c(C)c1,-1.61% (inactive),–
Cc1ccc(C)c(CNC(=O)c2cc3ccccn3n2)c1,-13.7% (inactive),–
COc1cccc(CNc2nccn(-c3ccc(OC)c(OC)c3)c2=O)c1,4.25% (inactive),–
CCN(CC)/[N+]([O-])=N/OCOC(=O)Cc1c(C)n(C(=O)c2ccc(Cl)cc2)c2ccc(OC)cc12,-23.8% (inactive),–
COc1cc(SC#N)ccc1N=Cc1c(C)[nH]n(-c2ccc(C)cc2)c1=O,–,12.6 µM (active)
COc1cccc(CC2(CO)CCN(Cc3cnc(-c4cccc(C)c4)nc3)CC2)c1,–,inactive
COc1ccccc1-c1nnc(SCC(N)=O)o1,-3.91% (inactive),–
CCCCC(=O)N(C)c1c(CC)nc2c(OCc3ccc(Cl)cc3Cl)cccn12,–,12.6 µM (active)
COc1cc2nc(NCC(C)c3ccccc3)n3nc(-c4ccccc4)nc3c2cc1OC (stereo unspecified),-2.39% (inactive),–
COc1ccc(/C=C/C(=O)c2cc(Br)ccc(=O)c2O)cc1,-35.7% (inactive),–
CCOc1ccc(OCC)c(NC(=O)CN(c2ccc(C)cc2)S(=O)(=O)c2c(C)n[nH]c2C)c1,–,12.6 µM (active)
COc1ccccc1-c1ccnc2[nH]n(-c3ccccc3)c(=O)c12,-6.7% (inactive),–
COc1cc(OC)c2c(C)cc(=O)oc2c1C(CCN1CCCCC1)c1ccc(N(C)C)cc1 (stereo unspecified),-34.4% (inactive),–
Cc1ccc(S(=O)(=O)/N=C2\C=C(NS(=O)(=O)c3ccc(C)cc3)C(=O)c3ccccc32)cc1,-112% (inactive),–
CC(C)S(=O)(=O)c1oc(-c2ccc(F)cc2)nc1S(=O)(=O)c1ccc(F)cc1,–,2 µM (active)
CC(C)C(=O)NC(NC(=S)NC1CCS(=O)(=O)C1)C(Cl)(Cl)Cl (stereo unspecified),6.42% (inactive),–
COc1cc(OC)cc(C(=O)Nc2ccc3nc(Nc4cccc(C(F)(F)F)c4)cc(C)c3c2)c1,-36.6% (inactive),–
Cc1[nH]n(-c2ccc([N+](=O)[O-])cc2)c(=O)c1C=NCCN1CCN(C(=O)c2ccccc2F)CC1,–,2 µM (active)
COc1ccc(-c2cn3c(n2)sc2cc(C(=O)Nc4ccccc4F)ccc23)cc1,-25.4% (inactive),–
O=C(Cn1nc(Cc2cccnc2)c2ccccc2c1=O)N1CCN(c2ccccc2F)CC1,-35.2% (inactive),–
CN1CCN(/[N+]([O-])=N/Oc2ccc([N+](=O)[O-])cc2[N+](=O)[O-])CC1,-43.6% (inactive),–
CCNC(=O)c1cnn(-c2ccccc2)c1-c1ccccc1,-1.48% (inactive),–
COc1cc(Cl)ccc1Nc1ncc(C(=O)N2CCN(c3ccccc3OC)CC2)c2ccccc12,-20.1% (inactive),–

Compound,"activity change, negative = cytotoxicity",Potency
CCn1c(C)c(C)c2cc(C(=O)N3CCN(c4cccc(C)c4C)CC3)ccc21,–,inactive and 17.8 µM (active)
CCN1CCN(c2ccc(/C=C/c3ccnc4ccccc34)cc2)CC1,-46.6% (inactive),–
CN(C)C(CNC(=O)Cc1ccc([N+](=O)[O-])cc1)c1ccccc1 (stereo unspecified),-13.6% (inactive),–
Cc1ccc(C)c(Cn2c(CCCNC(=O)C3CCCCC3)nc3ccccc32)c1,-9.35% (inactive),–
CN(Cc1ccccc1)c1ccc(/C=C/c2ccnc3ccccc23)cc1,-29.2% (inactive),–
O=C(O)C1=C/C(=C/C=[N+]2c3cc(O)c(O[C@H]4OC(CO)[C@@H](O)[C@@H](O)[C@@H]4O)cc3C[C@@H]2C(=O)[O-])C[C@H](C(=O)O)N1 (stereo partly specified),-11.6% (inactive),–
CCCCOc1ccc(CN2C(=O)C(=O)c3cc(Br)cc(C)c32)cc1OC,–,15.8 µM (active)
OCCNc1nc(Nc2ccc(Cl)c(Cl)c2)nc2ccccc12,–,12.6 µM (active)
O=C1C[C@@H](c2ccc3ccccc3c2)N1S(=O)(=O)c1ccccc1[N+](=O)[O-],3.22% (inactive),–
O=C(NCc1nnnn1-c1ccc(Cl)cc1)c1ccc([N+](=O)[O-])o1,-116% (inactive),–
CC(C)(C)n1ncc2c(=O)n(Cc3ccc(C(=O)c4ccccc4)cc3)cnc21,0.159% (inactive),–
Cc1ccc(OS(=O)Nc2cccc3nccnc23)cc1 (stereo unspecified),–,15.8 µM (active)
O=S(=O)(N1CCOCC1)N1CCN(c2ccccc2F)CC1,0.0503% (inactive),–
O=C1COc2ccc(-c3csc(-c4ccc(Cl)cc4)n3)cc2N1,0.232% (inactive),–
O=c1[nH]c(CCl)nc2cc(-c3ccc(Cl)cc3)sc12,–,4.47 µM (active)
O=C(CN(Cc1ccccc1)C(=O)c1ccc2c(c1)OCCO2)NCc1ccc2c(c1)OCO2,59.1% (inactive),–
O=C(NCc1ccccc1)C(=O)NCC(c1ccco1)S(=O)(=O)c1ccc(Cl)cc1 (stereo unspecified),-15.4% (inactive),–
CCOC(=O)c1c(-c2ccc(C)cc2C)csc1NC(=O)CSc1nnnn1C,-0.949% (inactive),–
COCCNC(=O)c1ccc2c(c1)N(Cc1cccc(Cl)c1)C(=O)c1ccccc1S2(=O)=O,-23.1% (inactive),–
COc1ccc(CNC(=O)c2cc3c(-c4ccccc4F)nn(C)c3s2)c(OC)c1,-22.9% (inactive),–
O=C(Nc1cc(C(F)(F)F)ccc1Cl)c1ccc2c(c1)CCN2S(=O)(=O)c1ccccc1,1.94% (inactive),–
NCCCNC(=S)NCCCN(Cc1ccc(Cl)cc1)c1ccc(Br)cn1,–,inactive and 17.8 µM (active)
Cc1nc(SCC(=O)Nc2ccc(C(=O)O)cc2)n[nH]1,-5.27% (inactive),–
Cc1[nH]n(-c2ccccc2)c(=O)c1CCOC(=O)c1ccc(C(F)(F)F)cc1,-28.2% (inactive),–

Compound,"activity change, negative = cytotoxicity",Potency
CN(C)Cc1cn(-c2ccccc2)nc1-c1ccccc1,-26.4% (inactive),–
COc1cc(NC(=O)c2cc3ccc4cccnc4c3[nH]2)cc(OC)c1OC,-13.7% (inactive),–
COc1ccc(NC(=O)Cn2c(=O)n(CCC(C)C)c(=O)c3cccnc32)cc1Cl,-15.1% (inactive),–
CCOC(=O)C[C@H]1c2ccc(C(F)(F)F)cc2S(=O)(=O)N1c1ccccc1,–,inactive and 7.08 µM (active)
COc1ccc(-c2nnc(SC(=O)N3c4ccccc4Sc4ccccc43)o2)cc1,–,11.2 µM (active)
O=C(CSc1cccc2cccnc12)N/N=C/c1cccnc1,–,7.08 µM (active)
CCCN1C(=O)C(O)(CC(=O)c2ccc(CC)cc2)c2cc(Br)ccc21 (stereo unspecified),-103% (inactive),–
Cc1cnc(NC(=O)c2ccccn2)s1,–,5.01 µM (active)
CCOC(=O)c1ccc(NC(=O)c2nc(SCc3ccc(F)cc3)ncc2Cl)cc1,-13.4% (inactive),–
Cc1ccc(CCNC(=O)c2ccc(CS(=O)(=O)Cc3cccc(C)c3)o2)cc1,-21% (inactive),–
CCCN(C(=O)Cn1ncc2c([nH]c3ccc(C)cc32)c1=O)c1ccccc1C,4.59% (inactive),–
CN(C)C1=C2C=CC=CC2/C(=C2/C=Cc3ccccc32)C=C1 (stereo unspecified),-6.33% (inactive),–
Cc1c(NC(=O)Nc2ccc(F)c(Cl)c2)c(=O)n(-c2ccccc2)n1C,7.8% (inactive),–
COc1cc(OC)c(OC)cc1/C=C1\C=Cc2ccccc21,-29.7% (inactive),–
Nc1ccc(/C=C/c2ccnc3ccccc23)c([N+](=O)[O-])c1,-3.67% (inactive),–
O=C(Nc1ccc(F)cc1F)c1ccc2c(=O)n3c(nc2c1)CCCCC3,-21.1% (inactive),–
CCC1CCCCN1S(=O)(=O)c1ccc(NC(=O)c2cc(=O)c3ccccc3o2)cc1 (stereo unspecified),-20.4% (inactive),–
O=C(CSc1nc(Nc2ccccc2)nc(N2CCOCC2)n1)Nc1cc(Cl)ccc1O,–,6.31 µM (active)
CCn1c(CC(=O)Nc2ccc(C)cc2)nnc1SCC(=O)Nc1nc(C)cs1,-0.792% (inactive),–
COc1ccc(CS(=O)/C(Cl)=C(/Cl)C(=O)Nc2ccc(OC)nc2)cc1 (stereo unspecified),–,14.1 µM (active)
CCc1nc2ccc(C(=O)N(C)CCN(C)C)cn2c1N(CC)CCOC,5.27% (inactive),–
CS(=O)c1ccc(/C=C2\C=Cc3ccccc32)cc1 (stereo unspecified),-28.8% (inactive),–
CCc1ccc(NS(=O)(=O)c2ccc3[nH]cc(C(=O)NCCc4cccc(C)c4)c(=O)c3c2)cc1,-5.43% (inactive),–
CCc1ccc(CN(Cc2ccco2)C(=O)c2ccccc2Cl)cc1,-52% (inactive),–
